Source: PubChem BioAssay
ELG1 genotox: qHTS screen for small molecules that induce genotoxicity in human embryonic kidney (HEK293T) cells expressing luciferase-tagged ELG1 | AID 504466, 2011 | Potency, µM (titrated, usually from 46 µM), for the others: at the top dose activity change, positive = activation, actives largely listed as activators | HEK293T ELG1-luciferase reporter, luminescence, 16 h | actives 1.3% (n = 330,000); further: % of control where 0% means no effect; nearly all actives have a fitted effect of over 60% in size
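Step 1: seed 2,000 HEK293T ELG1-luciferase cells per well. Step 2: add compound or DMSO, incubate 16 hr at 37 °C. Step 3: ONE-Glo, 30 min at room temperature, read luminescence.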
SMN2 splice enh: qHTS Assay for Enhancers of SMN2 Splice Variant Expression; Potency, µM (doses to about 46.1 µM), for the others: at the highest dose activity change, positive = activation, hits mostly activators; AID 1458, 2008; HEK293 SMN2-luciferase splicing reporter, luminescence, 30-36 h; actives 2.8% (n = 210,000); further: % of control where 0% means no effect; nearly all actives have a fitted effect of over 55% in size
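HEK293 cells carry an SMN2 minigene-luciferase reporter in which exon 7 inclusion puts luciferase in frame. Cells were seeded at 2000 cells/well, attached for 10-12 hours, then exposed to compounds for 30-36 hours at 37C before ONE-Glo luminescence.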
FLuc modulator: qHTS profiling assay for firefly luciferase inhibitor/activator using purifed enzyme and Km concentrations of substrates (counterscreen for miR-21 project); Luciferin 4-monooxygenase (Photinus pyralis), P08659; purified FLuc, Km substrates, luminescence inhibition; Potency, µM (top dose mostly 57.5 µM), without a hit: at the highest dose activity change, negative = inhibition, hits mostly inhibitors; actives 6.9% (n = 360,000);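 further: plate controls were vehicle for no effect and reference inhibitor for full effect; nearly all actives have a fitted effect of over 55% in size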
Target sequence (P08659 whole entry, looked up): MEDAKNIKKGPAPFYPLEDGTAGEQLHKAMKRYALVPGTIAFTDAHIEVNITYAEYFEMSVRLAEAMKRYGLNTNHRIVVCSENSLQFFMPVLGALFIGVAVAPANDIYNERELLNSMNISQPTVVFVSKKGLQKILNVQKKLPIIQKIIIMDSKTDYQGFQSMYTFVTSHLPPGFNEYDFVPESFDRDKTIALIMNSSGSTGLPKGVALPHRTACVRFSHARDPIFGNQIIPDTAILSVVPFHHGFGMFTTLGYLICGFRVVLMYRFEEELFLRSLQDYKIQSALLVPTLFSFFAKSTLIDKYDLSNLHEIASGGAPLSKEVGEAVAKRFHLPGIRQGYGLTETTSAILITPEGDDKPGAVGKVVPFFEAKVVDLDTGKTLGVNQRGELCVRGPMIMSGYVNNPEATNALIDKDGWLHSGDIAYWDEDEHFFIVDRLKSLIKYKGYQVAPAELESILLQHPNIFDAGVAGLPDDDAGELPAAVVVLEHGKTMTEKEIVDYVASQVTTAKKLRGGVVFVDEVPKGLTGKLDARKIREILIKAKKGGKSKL
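Purified P. pyralis luciferase, 10 nM final, with Km-level 10 uM D-luciferin and 10 uM ATP in 50 mM Tris acetate pH 7.5, 10 mM Mg acetate, 0.01% Tween-20, 0.05% BSA; 6-point qHTS titration about 60 µM downward; luminescence read.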
NPC1 promoter act: qHTS Assay for NPC1 Promoter Activators. Huh7 NPC1 promoter luciferase reporter, 24 h. Potency, µM (titrated, usually from 9.22 µM), for the others: top-dose activation, usual class: activators. actives 2.4% (n = 320,000). AID 485313, 2010; further: % of control where 0% means no effect; nearly all actives have a fitted effect of over 60% in size
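Luminescence read-out of NPC1 promoter-driven luciferase in stably transfected Huh7 cells; compounds delivered in DMSO and left 24 h at 37C, 5% CO2, qHTS titration format.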
Rab9 prom act: qHTS Assay for Rab9 Promoter Activators | actives 2.8% (n = 320,000) | Huh7 Rab9 promoter-luciferase reporter, luminescence, 24 h | AID 485297, 2010 | Potency, µM (doses to about 9.22 µM), inactives show top-dose activation, negative = inhibition, actives largely listed as activators; further: % of control where 0% means no effect; nearly all actives have a fitted effect of over 60% in size
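Cell-based reporter: Huh7 stable for Rab9 promoter-driven luciferase, plated in reduced-serum medium with 10% FBS at 1500 cells/well, compound-treated 24 h at 37 °C, luminescence read after 10 min reagent.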
KinaseGlo FLuc: Counterscreen for Luciferase (Kinase-Glo TM) Inhibition; Luciferin 4-monooxygenase (Photuris pensylvanica), Q27757; Kinase-Glo luciferase, ATP luminescence, 8 min; Potency, µM (top dose mostly 38.3 µM), for the others: top-dose activity change, negative = inhibition, usual class: inhibitors; actives 0.28% (n = 200,000); AID 1379, 2008; further: on the % scale 0 is the no-effect control and ±100 the full control effect; nearly all actives have a fitted effect of over 60% in size
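Kinase-Glo luciferase light output from ATP and luciferin was measured with 10 uM ATP, within the enzyme's linear range. Buffer: 50 mM imidazole pH 7.2, 50 mM KCl, 7 mM MgCl2, 0.01% Tween 20, 0.05% BSA; luminescence read after 8 min at ambient temperature.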
* hit, by the source's call; ? = inconclusive; / = no result given; [ ] = remark or other dose. The list is not random: actives were taken first. Their share in the collection is about 7.3%. The call rests on the fitted dose curve; in most records, active means well fitted curve in the direction sought with a large enough effect; inconclusive means small, poorly fitted or top-dose-only effect, or another doubt; inactive means no such curve, though single readings can be large; an effect the other way counts as inactive or inconclusive. Potency means the concentration at half of the fitted maximal effect.

SMILES	ELG1 genotox	SMN2 splice enh	FLuc modulator	NPC1 promoter act	Rab9 prom act	KinaseGlo FLuc
O=S(=O)(Nc1ccc(-c2nc3cccnc3s2)cc1)c1cc(F)ccc1F	?	/	?	4%	?	/
Cc1ccc(OCC(=O)Nc2nnc(S(=O)(=O)N3CCCCCC3)s2)cc1C	2%	/	-8%	1%	8%	/
CCc1nc2ccccc2c(C(=O)Oc2cccc3cccnc23)c1C	-10%	-19%	15µM*	7%	12%	-3%
COc1cccc(C2=NN(C(=O)c3ccco3)C(c3ccco3)C2)c1 (stereo unspecified)	10%	/	11µM*	18%	10%	/
c1ccc(-c2csc(Nc3cccnc3)n2)cc1	?	/	11µM*	?	2.8µM*	-2%
CCc1ccc(NC(=O)CSc2nc3nccnc3c(=O)n2CCc2c[nH]c3ccccc23)cc1	/	/	-1%	/	/	/
CCOc1ccc(-n2c(SCC(=O)Nc3ccc(Br)cc3)nc3n[nH]c(C)c3c2=N)cc1	17%	-16%	-4%	-7%	-10%	-1%
Cc1cc(C)n2nc(C(=O)NNC(=O)c3ccc(Cl)cc3)nc2n1	14%	/	-21%	14%	12%	/
O=C(O)CC1(CC(=O)NCc2ccccn2)CCCCC1	2%	/	1%	1%	-2%	/
CN(CCc1cnn(C)c1)C(=O)C1CCC(=O)N(CC2CCCCC2)C1 (stereo unspecified)	0%	/	0%	2%	7%	/
CCOC(=O)c1csc(N/N=C2\CCCc3ccccc32)n1	-12%	/	?	-1%	1%	/
COc1cc(C2C(=O)c3ccccc3C2=O)ccc1O	8%	/	24µM*	0%	0%	/
O=C(NCC(O)c1ccccc1)c1cccs1 (stereo unspecified)	?	/	17µM*	2.5µM*	?	/
CCOC(=O)c1ccc2nc(NC(C)=O)sc2c1	?	13µM*	?	?	2.2µM*	0%
CSc1cccc(-n2nnc(-c3nsc(NC(=O)c4cccs4)n3)c2C)c1	/	/	2.7µM*	/	/	/
CSc1cccc(NC(=O)c2cccc3cccnc23)c1	?	/	6.7µM*	?	26%	/
O=S1(=O)NC2c3ccccc3CC2O1 (stereo unspecified)	-4%	/	-9%	1%	0%	/
Cc1cc(C)n(-c2ccc(OCC(=O)O)nn2)n1	-4%	11%	5%	1%	1%	-1%
Cn1cnc2cc(NC(=O)COc3ccccc3)ccc21	?	/	24µM*	12%	24%	/
COc1ccc(C(=O)CSc2nnn(-c3cccc(NC(C)=O)c3)n2)cc1	5%	/	17µM*	?	?	/
O=C(CN1C(=O)c2ccccc2C1=O)[C@@H](O)CN1C(=O)c2ccccc2C1=O	/	7%[9.22 µM]	/	/	/	-5%[7.66 µM]
COc1ccc(CCC(=O)N(c2nnc(-c3cccnc3)s2)C(C)C)cc1	-5%	/	0%	-4%	1%	2%
COC(=O)CSc1nnc(-c2cccc(NC(=O)c3ccc(C)cc3)c2)n1C	-2%	-35%	24µM*	2%	0%	-3%
CCOC(=O)c1oc2c(c1C)/C(=N/O)CCC2	?	22µM*	?	?	26%	11µM*
CN(C)c1ccc(/C(=N\O)c2ccccc2)cc1	23%	21%	?	27%	14%	-5%
SMILES	ELG1 genotox	SMN2 splice enh	FLuc modulator	NPC1 promoter act	Rab9 prom act	KinaseGlo FLuc
COC(=O)c1[nH]c(C)c(/C(O)=C2\C(=O)C(=O)N(CCN(C)C)C2c2cc(OC)ccc2OC)c1C (stereo unspecified)	0%	-2%	5%	1%	-9%	-5%
CCc1ccc(-c2nc(CSCC(=O)NCc3ccc(C)cc3)c(C)o2)cc1	/	-37%	19µM*	/	/	/
c1ccc(COc2ccc(Oc3nc(N4CCCCC4)nc(N4CCOCC4)n3)nn2)cc1	13%	22µM*	1%	-3%	-8%	2%
Cc1[nH]n(C(N)=S)c(=O)c1N=Nc1ccc([N+](=O)[O-])cc1Cl	1%	/	9.5µM*	?	30%	/
O=C(/C=C/c1ccccc1O)c1ccc(Cl)cc1	10%	/	3.4µM*	-1%	25%	/
COc1ccc(C(=O)Nc2ccc3c(c2)nc2n3CCSC2)cc1	?	10%	7.6µM*	2.8µM*	?	-14%
N/C(=N\OC(=O)c1cccc2ccccc12)c1ccncc1	?	/	24µM*	2%	-2%	/
C=Cn1ccnc1P(=S)(c1ccc2c(c1)c1ccccc1n2CC)c1nccn1C=C	-9%	0%	-7%	-2%	-6%	-3%
Cc1nn(-c2ccccc2)c(C)c1/C=N/NC(=O)c1cc(-c2ccc(Br)s2)[nH]n1	-31%	-12%	?	-20%	-15%	6%
N#Cc1nc(COc2ccccc2)oc1N1CCN(c2cccc(Cl)c2)CC1	1%	-9%	9%	-4%	-6%	0%
N[C@H](C(=O)N[C@@H]1C(=O)N2C(C(=O)O)=C(Cl)CS[C@@H]12)c1ccccc1	/	8%[20.6 µM]	/	/	/	0%[17.1 µM]
O=C(COC(=O)c1cccc(N2C(=O)C3CC=CCC3C2=O)c1)c1ccccc1 (stereo unspecified)	4%	/	2.4µM*	19%	2%	/
Cc1ccc(CN(Cc2ccccn2)C(=O)Nc2c(F)cccc2F)cc1	-4%	/	0%	3%	-2%	/
CCOC(=O)c1cc2ccc3ccccc3c2s1	?	?	5.4µM*	?	?	-1%
O=C(Nc1nc2ccccc2[nH]1)C1CCCO1 (stereo unspecified)	16%	29%	?	?	?	-13%
NC(=O)C1CCN(C(=O)c2cc3c(s2)CCCC3)CC1	15%	/	-14%	1.8µM*	1.4µM*	/
CN1CCS/C1=C/C=C1\SC(=S)N(CC(=O)O)C1=O	-1%	/	15µM*	0%	-2%	-10%
